PubChem BioAssay
Values joined by “and” are separate entries in the source; they are usually repeats but may differ in a detail not shown here. Equal entries are not always repeated. Active and inactive are the calls of the source.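 The calls were made as follows, unless noted: active = inhibition at or above 50% relative to wild type and mutant plate controls; inactive = inhibition below 50%.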

Columns and labels:
[1] = inhibitors of TNFa-induced NFkB p65 translocation, primary screen, imaging, HUVEC, MLSMR starter and 10KST1 sets (AID 438;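 active = inhibition above 20% together with a positive visual image hit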;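 also: compound added about 3h40 before a 20 min TNFalpha stimulation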;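 as to inhibition: signal is the nuclear over cytoplasmic p65 intensity ratio per well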); settings: HUVEC TNFa-induced p65 nuclear translocation; cell count: measured here: nuclei count (cytotoxicity indicator), at 2.08 µM; inhibition: at 2 µM, stronger effect = higher value, 0% TNFa-plus-vehicle, 100% no-TNFa wells
[2] = reduction of polyQ htt aggregates in cells – imaging, exon1htt(103Q)mCFP cells, high-content imaging, primary screen (AID 483;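 active = visual image review flags a hit and inhibition of aggregation exceeds 20%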;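 also: compound exposure lasted 3 days before fixation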;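 as to nuclei count: percent of the per-plate median nuclei count of sample wells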); settings: exon1htt(103Q)mCFP cell line, aggregate imaging, at 2 µM; inhibition of aggregation: stronger effect = higher value; nuclei count: measured here: cell count, toxicity
[3] = endothelial E-selectin expression blockers – imaging, HUVEC, immunofluorescence, MLSMR starter and 10KST1 sets, primary screen (AID 487;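 active = visually confirmed hit in the image check and inhibition above 20%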;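 as to inhibition: signal is fraction of cell area covered by stained E-selectin grains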;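 as to nuclei count: 100% = median nuclei count of all wells on the same plate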); settings: HUVEC TNFalpha-induced E-selectin immunofluorescence imaging, at 2 µM; inhibition: stronger effect = higher value; nuclei count: measured here: cell number, toxicity
[4] = Primary imaging screen for DUSP6 inhibitors that restore phospho-Erk in transfected HeLa cells, chemical complementation (AID 609;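 active = compounds giving at least 50% inhibition in the cell-based MKP-3 phosphatase rescue imaging test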;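 as to inhibition: phospho-Erk level distribution per well compared with pooled transfected vehicle control wells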); settings: HeLa MKP-3 transfected, phospho-Erk imaging KS statistic, at 10 µM, cells stimulated with TPA for 15 min
[5] = target: Dual specificity protein phosphatase 6 (Homo sapiens) (UniProt Q16828); assay: as above; settings: HeLa MKP-3 transfected, phospho-Erk imaging KS statistic; at 10 µM; stronger effect = higher value; cells stimulated with TPA for 15 min
[6] = target: Voltage-gated potassium channel subunit beta-2 (Rattus norvegicus) (UniProt P62483); assay: inhibitors of rat Kvbeta2 reductase activity – biochemical, NADPH fluorescence, primary screen (AID 622;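 active = fluorescence slope higher than the sample average by over 3 SD, cut at about -0.22 in these data, passing the limit was not always enough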;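 also: slope of raw intensity against log time taken from 70 to 1610 s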); settings: recombinant KvBeta, 4-cyanobenzaldehyde reduction, at 10 µM, stronger effect = higher value
[7] = target: Voltage-gated potassium channel subunit beta-2 (Rattus norvegicus) (UniProt P62483); assay: enhancers of rat Kvbeta2 NADPH turnover – biochemical, NADPH fluorescence, primary screen (AID 623;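 active = NADPH fluorescence slope more negative than the mean of all samples by about 3 SD, 99.7% confidence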;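 also: fluorescence intensity change per second fitted from 20 to 320 s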); settings: Recombinant KvBeta, NADPH fluorescence decrease slope, 10 min; at 10 µM; stronger effect = lower value
[8] = target: Alpha-2C adrenergic receptor (Homo sapiens) (UniProt P18825); assay: compounds altering alpha2C-coupled GIRK flux – cell-based, HEK293 alpha2C/GIRK1/2, thallium flux, primary screen (AID 624;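 active = fluorescence slope after compound addition differing from the mean of all screened samples at 99.7% confidence, in either direction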;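 also: slope of fluorescence ratio to pre-addition baseline per second over 15 to 24 s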); settings: thallium flux BTC fluorescence, at 10 µM, actives lie on both sides
[9] = inhibitors of larval lipid processing in zebrafish, primary screen, whole organism, PED6 fluorescence, gall bladder and intestine (AID 686;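 active = a full or partial loss of lipid-probe fluorescence in the fish gall bladder, intestine or both, judged by eye; inactive = no fluorescence loss, or compound toxic to the fish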;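 also: larvae 5 to 7 days old with five fish per well; signal comes from phospholipase A2 cleavage of quenched PED6 carried via bile; overnight exposure to compound and PED6 before scoring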); settings: Zebrafish larvae PED6 lipid processing, fluorescence scoring; screened at 20 µM (by protocol)
[10] = loss of swimming-algae plug formation – whole organism, Chlamydomonas reinhardtii, WT vs cilia-less mutant, absorbance, 96-well, primary screen (AID 463189); settings: Chlamydomonas reinhardtii gravitaxis, OD600 absorbance, 2 days; at 10 µM; stronger effect = higher value;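 also: 0% = wild type cc124 cells in DMSO and 100% = ciliumless bld1 mutant cells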
[11] = blockers of RIG-like receptor reporter activation – cell-based, Sendai virus stimulus, luciferase, 10K MLSCN set, TLR/RLR signaling modifier project, primary screen (AID 602276;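 active = inhibition at or above 50% at 10 µM; inactive = inhibition below 50%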;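 also: firefly luciferase from ISG56 promoter only with Renilla not read in this screen; 0% = Sendai virus plus DMSO and 100% = medium plus DMSO without virus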); settings: HEK293 RL24 IRF3 luciferase reporter, at 10 µM, stronger effect = higher value
[12] = TLR3 IRF3 reporter activation blockers – cell-based, poly I:C stimulus, luciferase, 10K MLSCN set, primary screen (AID 602277;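 active = inhibition of the reporter signal at or above 50%; inactive = inhibition below 50%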); settings: HEK293-TLR3 RL24 IRF3 luciferase reporter, at 10 µM, stronger effect = higher value
[13] = measured here: cell density z-score
[14] = measured here: nuclear c-Myc green intensity z-score
[15] = measured here: nuclear pErk red intensity z-score, stronger effect = higher value

Chain of Alpha-2C adrenergic receptor (Homo sapiens) (P18825 whole entry, looked up): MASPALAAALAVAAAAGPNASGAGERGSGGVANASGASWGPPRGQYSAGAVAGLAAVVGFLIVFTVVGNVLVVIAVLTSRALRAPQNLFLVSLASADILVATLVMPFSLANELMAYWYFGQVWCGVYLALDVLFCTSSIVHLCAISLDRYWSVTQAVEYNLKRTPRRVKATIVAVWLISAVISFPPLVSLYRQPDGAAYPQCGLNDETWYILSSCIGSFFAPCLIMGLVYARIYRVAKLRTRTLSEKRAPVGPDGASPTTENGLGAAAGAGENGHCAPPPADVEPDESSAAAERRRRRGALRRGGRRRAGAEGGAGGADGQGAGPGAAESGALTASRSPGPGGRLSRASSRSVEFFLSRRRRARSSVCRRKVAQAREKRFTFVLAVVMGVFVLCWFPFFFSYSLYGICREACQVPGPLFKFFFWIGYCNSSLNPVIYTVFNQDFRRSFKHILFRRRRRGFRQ
Chain of Voltage-gated potassium channel subunit beta-2 (Rattus norvegicus) (P62483 whole entry, looked up): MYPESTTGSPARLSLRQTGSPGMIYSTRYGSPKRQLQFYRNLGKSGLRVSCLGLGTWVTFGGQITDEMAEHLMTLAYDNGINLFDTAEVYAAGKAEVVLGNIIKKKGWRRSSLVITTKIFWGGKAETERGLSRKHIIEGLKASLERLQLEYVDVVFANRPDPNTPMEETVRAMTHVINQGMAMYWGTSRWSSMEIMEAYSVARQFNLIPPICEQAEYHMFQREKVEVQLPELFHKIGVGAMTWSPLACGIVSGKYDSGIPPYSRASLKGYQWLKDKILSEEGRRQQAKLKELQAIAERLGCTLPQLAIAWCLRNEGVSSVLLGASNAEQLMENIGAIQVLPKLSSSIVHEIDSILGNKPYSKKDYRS
Chain of Dual specificity protein phosphatase 6 (Homo sapiens) (Q16828 whole entry, looked up): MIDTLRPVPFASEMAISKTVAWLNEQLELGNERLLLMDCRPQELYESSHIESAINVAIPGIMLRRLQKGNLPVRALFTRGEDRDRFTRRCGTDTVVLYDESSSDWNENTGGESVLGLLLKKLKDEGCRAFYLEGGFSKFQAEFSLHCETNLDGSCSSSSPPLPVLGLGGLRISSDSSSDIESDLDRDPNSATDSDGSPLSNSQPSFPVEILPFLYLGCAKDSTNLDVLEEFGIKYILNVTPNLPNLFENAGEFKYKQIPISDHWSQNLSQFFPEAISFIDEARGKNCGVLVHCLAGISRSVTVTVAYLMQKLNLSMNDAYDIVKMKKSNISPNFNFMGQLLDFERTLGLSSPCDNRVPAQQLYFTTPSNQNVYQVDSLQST

| SMILES | cell count [1] | inhibition [1] | inhibition of aggregation [2] | nuclei count [2] | inhibition [3] | nuclei count [3] | z-score [4, 13] | z-score [4, 14] | z-score [4, 15] | inhibition [5] | fluorescence slope [6] | NADPH fluorescence slope [7] | slope [8] | outcome [9] | inhibition [10] | inhibition [11] | inhibition [12] |
| --- | --- | --- | --- | --- | --- | --- | --- | --- | --- | --- | --- | --- | --- | --- | --- | --- | --- |
| CCCCC[C@H](O)/C=C/[C@H]1C=CC(=O)[C@@H]1C/C=C\CCCC(=O)O | 543 | -11.1% (inactive) | 16% (inactive) | 84.8% | -33.9% (inactive) | 110% | 1.78 | -0.725 | -0.854 | 7.39% (inactive) | -0.458 (inactive) | -5.4e-05 (inactive) | 0.00837 (inactive) | inactive | 5.58% (inactive) | -2.27% (inactive) | 25% (inactive) |
| Cn1c(=O)c2c(ncn2CCO)n(C)c1=O | 575 | 3.2% (inactive) | -12.9% (inactive) | 102% | -46.8% (inactive) | 114% | -1.46 | -1.4 | -0.23 | 1.38% (inactive) | -0.45 (inactive) | -4.4e-05 (inactive) | 0.00454 (inactive) | inactive | -9.91% (inactive) | 14.7% (inactive) | 34.5% (inactive) |
| CCOC(=O)c1c(C(F)(F)C(F)(F)C(F)(F)C(F)(F)F)n[nH]c1C | 532 | -3.7% (inactive) | 10.3% (inactive) | 97.3% | -78.6% (inactive) | 128% | -0.312 | 0.0825 | -0.449 | 11.3% (inactive) | -0.521 (inactive) | -9.8e-05 (inactive) | 0.00424 (inactive) | inactive | 17.6% (inactive) | 17.2% (inactive) | 24.6% (inactive) |
| O=C(COc1ccccc1)Nc1ccc(-c2nnc(-c3ccco3)o2)cc1 | 458 | -4.3% (inactive) | 7.5% (inactive) | 101% | -252% (inactive) | 102% | -2.58 | 1.43 | -0.658 | 3.97% (inactive) | -0.499 (inactive) | -2.1e-05 (inactive) | 0.00796 (inactive) | inactive | -15.4% (inactive) | -55.4% (inactive) | -103% (inactive) |
| CN1CCc2c(sc3c2c(=O)n(-c2ccccc2)c2nnc(SCc4ccccc4)n32)C1 | 562 | -16.1% (inactive) | 8.3% (inactive) | 116% | -95.1% (inactive) | 142% | 0.865 | -2.08 | -0.239 | 3.66% (inactive) | -0.563 (inactive) | -1.4e-05 (inactive) | 0.00449 (inactive) | inactive | 5.3% (inactive) | -12.4% (inactive) | 98.5% (active) |
| CN(C)C(=O)Oc1cccc([N+](C)(C)C)c1 | 531 and 586 | -9.9% (inactive) and -7.8% (inactive) | 17.2% (inactive) and -13.6% (inactive) | 74.9% and 106% | -9.8% (inactive) and -52% (inactive) | 104% and 142% | 0.51 and -0.93 | 1.04 and 0.599 | 0.404 and -0.0753 | 17.3% (inactive) and -0.493% (inactive) | -0.425 (inactive) and -0.463 (inactive) | -3.3e-06 (inactive) and -0.000178 (inactive) | 0.00518 (inactive) and 0.00527 (inactive) | inactive | -1.35% (inactive) and 24.7% (inactive) and 16% (inactive) | 14.9% (inactive) and 3.46% (inactive) | 31.8% (inactive) and 16.1% (inactive) |
| CN(C)CCOC(=O)C(c1ccccc1)C1(O)CCCC1 (stereo not given) | 635 | -7.2% (inactive) | -8.5% (inactive) | 102% | -51% (inactive) | 110% | 0.315 | 0.351 | 1.54 | -6.41% (inactive) | -0.432 (inactive) | -7.3e-05 (inactive) | 0.00471 (inactive) | inactive | 13.5% (inactive) | 15.3% (inactive) | 45.7% (inactive) |
| CC(C)COc1nc2ccccc2nc1C(C#N)C(=O)NC1CCCCC1 (stereo not given) | 342 | -6.5% (inactive) | 11.7% (inactive) | 98.8% | -27.9% (inactive) | 133% | 0.00555 | 0.614 | 0.00363 | -5.26% (inactive) | -0.423 (inactive) | -0.00013 (inactive) | 0.00573 (inactive) | inactive | 9.16% (inactive) | 13.4% (inactive) | 8.92% (inactive) |
| CN1CC=C2C(C#N)=C(N)C(C#N)(C#N)[C@H](c3cccc(Cl)c3)C2C1 (stereo not given in full) | 642 | -6% (inactive) | -38.1% (inactive) | 98.3% | -18.6% (inactive) | 125% | 0.015 | 5.62 | 0.205 | 71% (inactive) | -0.368 (inactive) | -4.7e-05 (inactive) | 0.00551 (inactive) | inactive | 5.27% (inactive) | 13.6% (inactive) | 24.1% (inactive) |
| Cc1oc2cc(O)ccc2c(=O)c1-c1cnn(-c2ccccc2)c1 | 454 | -6.5% (inactive) | -9% (inactive) | 102% | -212% (inactive) | 120% | -0.098 | -0.0689 | 0.86 | -9.91% (inactive) | -0.486 (inactive) | 1.2e-05 (inactive) | 0.00452 (inactive) | inactive | 9.82% (inactive) | 7.89% (inactive) | 0.114% (inactive) |
| CCCc1c(OCCCCc2nn[nH]n2)ccc(C(C)=O)c1O | 599 | -11.6% (inactive) | -9.3% (inactive) | 95.3% | -37.8% (inactive) | 129% | 0.961 | 0.408 | -0.601 | 9.37% (inactive) | -0.458 (inactive) | -4e-05 (inactive) | 0.00468 (inactive) | inactive | -12.8% (inactive) | 15.4% (inactive) | 34.3% (inactive) |
| CCCCCCCCCCCCCCCC(O)C(N)CO (stereo not given) | 586 | 0.2% (inactive) | -17.4% (inactive) | 104% | -75.6% (inactive) | 122% | 0.584 | 2.76 | 2.96 | 25.1% (inactive) | -0.485 (inactive) | -6.4e-05 (inactive) | 0.00528 (inactive) | inactive; toxic | 61% (active) | 18.8% (inactive) | 4.1% (inactive) |
| Cc1c(CCC#N)c(N2CCN(C3CCCCC3)CC2)n2c(nc3ccccc32)c1C#N | 433 | -14.4% (inactive) | 14.6% (inactive) | 98.9% | -38.1% (inactive) | 128% | 0.167 | -0.385 | -0.671 | 13.7% (inactive) | -0.236 (inactive) | -5.2e-06 (inactive) | 0.00599 (inactive) | inactive | 8.11% (inactive) | 19.2% (inactive) | 17.3% (inactive) |
| COc1ccc(C2/C(=C(/O)c3ccc(OC(C)C)cc3)C(=O)C(=O)N2CCCN2CCOCC2)cc1 (stereo not given) | 466 | 4.1% (inactive) | -2.7% (inactive) | 102% | -19.1% (inactive) | 134% | -0.477 | 0.263 | 0.227 | -11.9% (inactive) | -0.319 (inactive) | -2e-05 (inactive) | 0.00508 (inactive) | inactive | -1.04% (inactive) | 9.78% (inactive) | 13.7% (inactive) |
| O=C(c1cccc2ccccc12)N1CCC(N2CCN(c3ccccc3)CC2)CC1 | 373 | -1.4% (inactive) | 12.1% (inactive) | 95.9% | -64.1% (inactive) | 81.4% | 0.565 | 1.38 | -0.642 | 13.2% (inactive) | -0.528 (inactive) | -1.2e-05 (inactive) | 0.00499 (inactive) | inactive | 29.4% (inactive) | 4.24% (inactive) | 21.4% (inactive) |
| CC1(C)O[C@@H]2C[C@H]3[C@@H]4C[C@H](F)C5=CC(=O)CC[C@]5(C)[C@H]4[C@@H](O)C[C@]3(C)[C@]2(C(=O)CO)O1 | 547 | -0.5% (inactive) | -27.2% (inactive) | 54.1% | 1.2% (inactive) | 102% | -0.857 | -0.0426 | 0.461 | -2.46% (inactive) | -0.476 (inactive) | -9e-05 (inactive) | 0.00483 (inactive) | inactive | 6.62% (inactive) | -7.22% (inactive) | 22% (inactive) |
| C[N+]12CCC(CC1)C(OC(=O)C(O)(c1ccccc1)c1ccccc1)C2 (stereo not given) | 609 | -0.8% (inactive) | 3.7% (inactive) | 106% | -71.3% (inactive) | 119% | -0.393 | -0.0364 | 0.334 | 3.45% (inactive) | -0.526 (inactive) | -2.4e-05 (inactive) | 0.00456 (inactive) | inactive | -10.3% (inactive) | 6.28% (inactive) | 21.7% (inactive) |
| CCCCC1C(=O)N(c2ccccc2)N(c2ccccc2)C1=O | 638 | 4.6% (inactive) | -5.9% (inactive) | 96.9% | -26.6% (inactive) | 109% | 1.68 | -0.325 | -0.291 | 8% (inactive) | -0.483 (inactive) | -4.2e-05 (inactive) | 0.00446 (inactive) | inactive | 5.13% (inactive) and -8.61% (inactive) | 19.9% (inactive) | 41.2% (inactive) |
| CSc1ccc2c(c1)N(CCC1CCCCN1C)c1ccccc1S2 (stereo not given) | 643 | -2.7% (inactive) | 4.7% (inactive) | 89.1% | -54.8% (inactive) | 119% | 0.315 | 3.44 | 1.46 | -4.44% (inactive) | -0.555 (inactive) | -5.2e-05 (inactive) | 0.00348 (inactive) | inactive | 77.2% (active) and 160% (active) | 32% (inactive) | 30% (inactive) |
| O=C1OC(c2ccc(O)cc2)(c2ccc(O)cc2)c2ccccc21 | 608 | -5% (inactive) | 4.4% (inactive) | 77.9% | -50.7% (inactive) | 116% | 2.02 | -0.265 | -1.6 | 21.2% (inactive) | -0.449 (inactive) | -6.8e-05 (inactive) | 0.00467 (inactive) | inactive | -5.48% (inactive) | 11.5% (inactive) | 41.9% (inactive) |
